Measured values taken from ChEMBL document CHEMBL1961873, “Compounds: GSK PKIS; Assays: Nanosyn kinase panel” (2012).

Key:
[1] = molecular target: T1, Muscle, skeletal receptor tyrosine-protein kinase (Homo sapiens) (UniProt O15146); conditions: at 1 µM;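 also: reported value is the mean percent inhibition of MuSK kinase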
T1 sequence (whole entry): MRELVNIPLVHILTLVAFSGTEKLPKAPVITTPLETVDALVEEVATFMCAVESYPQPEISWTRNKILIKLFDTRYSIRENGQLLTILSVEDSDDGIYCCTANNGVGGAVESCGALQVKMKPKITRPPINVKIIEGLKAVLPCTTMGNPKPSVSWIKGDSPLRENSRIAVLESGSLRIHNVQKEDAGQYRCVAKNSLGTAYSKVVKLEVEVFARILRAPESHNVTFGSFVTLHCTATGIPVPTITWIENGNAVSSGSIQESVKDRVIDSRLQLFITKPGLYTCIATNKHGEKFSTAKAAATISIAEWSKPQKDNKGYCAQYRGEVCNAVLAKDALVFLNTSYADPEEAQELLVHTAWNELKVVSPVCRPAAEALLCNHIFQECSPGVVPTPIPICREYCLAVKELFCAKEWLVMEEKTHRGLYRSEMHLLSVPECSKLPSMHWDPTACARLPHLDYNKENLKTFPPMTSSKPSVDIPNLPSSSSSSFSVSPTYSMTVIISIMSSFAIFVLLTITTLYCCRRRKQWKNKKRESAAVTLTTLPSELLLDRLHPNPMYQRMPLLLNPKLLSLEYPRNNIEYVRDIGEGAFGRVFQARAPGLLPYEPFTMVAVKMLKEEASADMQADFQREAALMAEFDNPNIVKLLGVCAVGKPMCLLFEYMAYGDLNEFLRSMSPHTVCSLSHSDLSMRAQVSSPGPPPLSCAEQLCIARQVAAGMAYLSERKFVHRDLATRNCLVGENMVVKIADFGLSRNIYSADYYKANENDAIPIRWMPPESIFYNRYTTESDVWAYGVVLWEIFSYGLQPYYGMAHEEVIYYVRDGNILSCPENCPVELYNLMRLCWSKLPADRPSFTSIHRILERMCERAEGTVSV

[2] = molecular target: Platelet-derived growth factor receptor alpha (Homo sapiens) (UniProt P16234); conditions: at 0.1 µM
[3] = molecular target: Platelet-derived growth factor receptor alpha (Homo sapiens) (UniProt P16234); conditions: at 1 µM
[4] = tested on: Platelet-derived growth factor receptor alpha (Homo sapiens), P16234 [D842V]; conditions: at 0.1 µM
[5] = tested on: Platelet-derived growth factor receptor alpha (Homo sapiens), P16234 [D842V]; conditions: at 1 µM
[6] = tested on: Platelet-derived growth factor receptor alpha (Homo sapiens), P16234 [T674I]; conditions: at 0.1 µM
[7] = tested on: Platelet-derived growth factor receptor alpha (Homo sapiens), P16234 [T674I]; conditions: at 1 µM
[8] = tested on: Platelet-derived growth factor receptor alpha (Homo sapiens), P16234 [V561D]; conditions: at 0.1 µM
[9] = tested on: Platelet-derived growth factor receptor alpha (Homo sapiens), P16234 [V561D]; conditions: at 1 µM
[10] = molecular target: Platelet-derived growth factor receptor beta (Homo sapiens) (UniProt P09619); conditions: at 0.1 µM
[11] = molecular target: Platelet-derived growth factor receptor beta (Homo sapiens) (UniProt P09619); conditions: at 1 µM
[12] = molecular target: Tyrosine-protein kinase FRK (Homo sapiens) (UniProt P42685); conditions: at 0.1 µM
[13] = molecular target: Tyrosine-protein kinase FRK (Homo sapiens) (UniProt P42685); conditions: at 1 µM
[14] = molecular target: Protein-tyrosine kinase 2-beta (Homo sapiens) (UniProt Q14289); conditions: at 0.1 µM
[15] = molecular target: Protein-tyrosine kinase 2-beta (Homo sapiens) (UniProt Q14289); conditions: at 1 µM
[16] = molecular target: Proto-oncogene tyrosine-protein kinase receptor Ret (Homo sapiens) (UniProt P07949); conditions: at 0.1 µM
[17] = molecular target: Proto-oncogene tyrosine-protein kinase receptor Ret (Homo sapiens) (UniProt P07949); conditions: at 1 µM
[18] = tested on: Proto-oncogene tyrosine-protein kinase receptor Ret (Homo sapiens), P07949 [V804L]; conditions: at 0.1 µM
[19] = tested on: Proto-oncogene tyrosine-protein kinase receptor Ret (Homo sapiens), P07949 [V804L]; conditions: at 1 µM
[20] = tested on: Proto-oncogene tyrosine-protein kinase receptor Ret (Homo sapiens), P07949 [Y791F]; conditions: at 0.1 µM

Proto-oncogene tyrosine-protein kinase receptor Ret (Homo sapiens), sequence (P07949 whole entry): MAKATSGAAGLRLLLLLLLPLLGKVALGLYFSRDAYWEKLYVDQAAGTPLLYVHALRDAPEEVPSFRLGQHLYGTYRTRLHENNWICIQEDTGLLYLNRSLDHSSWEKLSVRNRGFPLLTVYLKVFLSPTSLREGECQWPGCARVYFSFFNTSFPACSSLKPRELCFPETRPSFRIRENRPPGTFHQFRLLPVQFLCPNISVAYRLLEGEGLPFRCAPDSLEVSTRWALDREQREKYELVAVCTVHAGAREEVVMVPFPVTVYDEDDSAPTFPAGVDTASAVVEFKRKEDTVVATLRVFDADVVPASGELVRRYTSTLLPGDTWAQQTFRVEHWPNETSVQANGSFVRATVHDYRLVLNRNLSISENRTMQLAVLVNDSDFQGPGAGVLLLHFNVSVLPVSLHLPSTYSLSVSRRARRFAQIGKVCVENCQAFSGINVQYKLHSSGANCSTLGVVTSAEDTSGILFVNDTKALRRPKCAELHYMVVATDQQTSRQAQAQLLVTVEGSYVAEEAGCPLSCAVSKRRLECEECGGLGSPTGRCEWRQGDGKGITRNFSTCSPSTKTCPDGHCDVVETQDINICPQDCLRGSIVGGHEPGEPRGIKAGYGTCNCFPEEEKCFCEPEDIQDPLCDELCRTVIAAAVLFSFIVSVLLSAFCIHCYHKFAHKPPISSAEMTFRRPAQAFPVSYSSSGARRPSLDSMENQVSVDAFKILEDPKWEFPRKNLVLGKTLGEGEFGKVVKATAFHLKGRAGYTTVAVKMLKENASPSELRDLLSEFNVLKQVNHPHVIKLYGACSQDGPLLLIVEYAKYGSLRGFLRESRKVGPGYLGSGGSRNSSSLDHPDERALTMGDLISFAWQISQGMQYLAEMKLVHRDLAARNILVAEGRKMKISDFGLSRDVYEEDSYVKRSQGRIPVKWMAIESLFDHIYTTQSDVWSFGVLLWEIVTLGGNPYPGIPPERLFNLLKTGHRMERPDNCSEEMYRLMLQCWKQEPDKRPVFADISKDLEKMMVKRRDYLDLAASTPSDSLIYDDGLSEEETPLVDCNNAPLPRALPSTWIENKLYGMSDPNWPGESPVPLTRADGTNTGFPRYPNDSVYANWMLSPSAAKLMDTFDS
Platelet-derived growth factor receptor alpha (Homo sapiens), P16234 [D842V], sequence (P16234 whole entry D842V): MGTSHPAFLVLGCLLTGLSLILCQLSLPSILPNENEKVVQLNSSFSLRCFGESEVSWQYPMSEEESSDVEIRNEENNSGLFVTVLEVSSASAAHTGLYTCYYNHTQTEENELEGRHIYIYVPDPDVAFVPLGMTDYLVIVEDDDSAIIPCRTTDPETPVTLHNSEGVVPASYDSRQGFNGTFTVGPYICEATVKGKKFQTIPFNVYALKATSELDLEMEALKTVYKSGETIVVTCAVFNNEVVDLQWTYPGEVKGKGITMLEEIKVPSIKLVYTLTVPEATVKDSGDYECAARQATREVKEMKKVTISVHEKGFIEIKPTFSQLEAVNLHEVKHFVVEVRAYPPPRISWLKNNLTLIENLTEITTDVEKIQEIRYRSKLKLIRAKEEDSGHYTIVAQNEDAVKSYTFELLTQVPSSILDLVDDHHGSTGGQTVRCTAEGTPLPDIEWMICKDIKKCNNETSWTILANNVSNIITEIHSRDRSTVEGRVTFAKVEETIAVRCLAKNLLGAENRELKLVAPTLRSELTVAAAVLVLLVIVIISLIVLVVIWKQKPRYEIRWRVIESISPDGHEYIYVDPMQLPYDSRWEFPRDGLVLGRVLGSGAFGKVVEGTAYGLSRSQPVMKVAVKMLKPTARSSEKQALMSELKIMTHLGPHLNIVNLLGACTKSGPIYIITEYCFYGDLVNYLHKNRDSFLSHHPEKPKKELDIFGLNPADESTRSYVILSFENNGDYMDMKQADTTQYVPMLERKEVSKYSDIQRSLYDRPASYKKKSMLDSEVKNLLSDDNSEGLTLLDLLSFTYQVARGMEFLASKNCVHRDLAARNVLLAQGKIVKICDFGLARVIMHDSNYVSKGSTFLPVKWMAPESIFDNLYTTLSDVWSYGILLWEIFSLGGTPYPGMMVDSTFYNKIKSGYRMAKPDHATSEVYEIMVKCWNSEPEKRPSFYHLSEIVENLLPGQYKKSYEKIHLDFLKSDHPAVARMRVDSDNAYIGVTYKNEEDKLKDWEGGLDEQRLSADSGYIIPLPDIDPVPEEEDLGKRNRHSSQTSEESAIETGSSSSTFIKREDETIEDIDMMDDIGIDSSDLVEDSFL
Protein-tyrosine kinase 2-beta (Homo sapiens), sequence (Q14289 whole entry, looked up): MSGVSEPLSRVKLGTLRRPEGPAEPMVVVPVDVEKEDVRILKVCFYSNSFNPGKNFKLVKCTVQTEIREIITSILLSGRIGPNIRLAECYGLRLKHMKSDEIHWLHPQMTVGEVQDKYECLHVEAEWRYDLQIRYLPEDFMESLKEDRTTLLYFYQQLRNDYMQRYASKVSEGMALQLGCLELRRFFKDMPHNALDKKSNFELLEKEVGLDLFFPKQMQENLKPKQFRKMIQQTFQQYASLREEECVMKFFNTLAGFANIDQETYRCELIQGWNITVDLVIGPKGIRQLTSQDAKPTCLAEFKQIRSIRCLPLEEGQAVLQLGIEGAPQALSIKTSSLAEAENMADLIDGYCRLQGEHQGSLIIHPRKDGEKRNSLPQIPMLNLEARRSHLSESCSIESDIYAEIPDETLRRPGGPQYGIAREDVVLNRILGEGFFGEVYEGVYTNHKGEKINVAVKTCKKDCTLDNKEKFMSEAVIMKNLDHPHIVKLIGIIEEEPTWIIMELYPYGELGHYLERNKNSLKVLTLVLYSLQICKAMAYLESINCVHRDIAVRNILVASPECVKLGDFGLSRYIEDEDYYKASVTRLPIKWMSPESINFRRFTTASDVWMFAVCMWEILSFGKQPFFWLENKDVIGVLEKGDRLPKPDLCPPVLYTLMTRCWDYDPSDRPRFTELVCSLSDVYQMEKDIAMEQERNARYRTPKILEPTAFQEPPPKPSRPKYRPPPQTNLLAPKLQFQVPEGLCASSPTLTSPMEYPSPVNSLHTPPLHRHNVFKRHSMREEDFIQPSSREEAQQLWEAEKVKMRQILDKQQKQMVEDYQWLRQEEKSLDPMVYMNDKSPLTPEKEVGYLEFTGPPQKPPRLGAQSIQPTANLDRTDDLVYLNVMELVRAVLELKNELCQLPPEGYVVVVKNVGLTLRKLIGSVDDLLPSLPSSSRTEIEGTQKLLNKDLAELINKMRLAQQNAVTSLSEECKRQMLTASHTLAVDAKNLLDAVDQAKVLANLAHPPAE
Tyrosine-protein kinase FRK (Homo sapiens), sequence (P42685 whole entry): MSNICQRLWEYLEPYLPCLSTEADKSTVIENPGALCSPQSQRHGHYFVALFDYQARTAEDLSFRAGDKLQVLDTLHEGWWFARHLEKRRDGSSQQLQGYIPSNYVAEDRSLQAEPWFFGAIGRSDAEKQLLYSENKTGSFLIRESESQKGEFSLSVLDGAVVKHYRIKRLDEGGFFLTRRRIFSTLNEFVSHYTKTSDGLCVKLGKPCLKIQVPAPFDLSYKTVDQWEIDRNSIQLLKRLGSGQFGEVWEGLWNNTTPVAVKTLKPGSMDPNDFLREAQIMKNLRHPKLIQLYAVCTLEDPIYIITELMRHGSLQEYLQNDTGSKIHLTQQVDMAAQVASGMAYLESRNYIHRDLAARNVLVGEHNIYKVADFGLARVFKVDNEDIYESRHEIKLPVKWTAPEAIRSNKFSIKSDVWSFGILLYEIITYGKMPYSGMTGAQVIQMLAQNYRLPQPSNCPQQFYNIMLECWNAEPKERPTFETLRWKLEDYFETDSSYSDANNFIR
Platelet-derived growth factor receptor beta (Homo sapiens), sequence (P09619 whole entry): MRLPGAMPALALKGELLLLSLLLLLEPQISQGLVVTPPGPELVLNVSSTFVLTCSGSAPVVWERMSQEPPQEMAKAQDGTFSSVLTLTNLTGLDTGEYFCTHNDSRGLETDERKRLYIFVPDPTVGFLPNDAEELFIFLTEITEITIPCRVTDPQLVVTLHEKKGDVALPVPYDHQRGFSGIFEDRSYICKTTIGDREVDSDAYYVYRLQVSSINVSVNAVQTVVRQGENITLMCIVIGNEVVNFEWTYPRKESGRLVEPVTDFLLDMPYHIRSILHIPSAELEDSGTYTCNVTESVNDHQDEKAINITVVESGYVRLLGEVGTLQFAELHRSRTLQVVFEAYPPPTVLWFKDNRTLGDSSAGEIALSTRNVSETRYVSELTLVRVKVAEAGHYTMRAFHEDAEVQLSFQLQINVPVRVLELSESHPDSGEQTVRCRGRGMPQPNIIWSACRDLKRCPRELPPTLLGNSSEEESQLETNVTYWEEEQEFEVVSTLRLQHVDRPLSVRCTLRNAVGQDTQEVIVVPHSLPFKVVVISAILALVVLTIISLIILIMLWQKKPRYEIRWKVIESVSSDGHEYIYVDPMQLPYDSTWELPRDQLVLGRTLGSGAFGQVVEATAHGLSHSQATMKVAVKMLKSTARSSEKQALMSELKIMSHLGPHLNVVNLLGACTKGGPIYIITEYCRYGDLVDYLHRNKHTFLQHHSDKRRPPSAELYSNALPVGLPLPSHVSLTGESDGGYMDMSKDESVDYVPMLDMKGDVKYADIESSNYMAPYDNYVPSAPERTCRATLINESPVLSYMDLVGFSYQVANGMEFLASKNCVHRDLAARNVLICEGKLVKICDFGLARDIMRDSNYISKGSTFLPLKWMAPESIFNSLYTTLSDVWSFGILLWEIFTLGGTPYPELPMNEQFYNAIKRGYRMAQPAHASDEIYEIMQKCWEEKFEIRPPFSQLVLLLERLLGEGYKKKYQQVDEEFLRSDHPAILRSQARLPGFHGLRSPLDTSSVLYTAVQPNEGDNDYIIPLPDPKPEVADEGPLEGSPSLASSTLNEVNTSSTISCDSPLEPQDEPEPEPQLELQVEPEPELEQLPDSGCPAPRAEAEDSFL

Row | Structure (SMILES) | inhibition [1] [%] | inhibition [2] [%] | inhibition [3] [%] | inhibition [4] [%] | inhibition [5] [%] | inhibition [6] [%] | inhibition [7] [%] | inhibition [8] [%] | inhibition [9] [%] | inhibition [10] [%] | inhibition [11] [%] | inhibition [12] [%] | inhibition [13] [%] | inhibition [14] [%] | inhibition [15] [%] | inhibition [16] [%] | inhibition [17] [%] | inhibition [18] [%] | inhibition [19] [%] | inhibition [20] [%]
1 | CN1CCC(n2cnc(-c3ccc(F)cc3)c2-c2ccnc(N)n2)CC1 | 3.89 | 6.86 | 25.6 | 3.56 | 17.9 | 4.48 | 5.18 | 4.45 | 16.9 | 4.26 | 29.6 | 0.15 | 1.13 | -2.24 | 6.37 | 5.6 | 18.7 | 1.63 | 13.3 | 4.75
2 | CNC(=O)c1cc(-c2ccc(F)cc2)cc(-c2ccc(S(=O)(=O)N3CCCC3)cc2)c1N | 0.83 | 3.69 | 7.98 | 2.05 | 1.76 | 2.94 | 2.93 | 3.32 | 2.29 | 3.45 | 6.26 | 2.42 | 2.21 | 2.65 | 7.64 | 2.88 | 2.96 | 2.49 | 5.41 | 3.21
3 | COc1ccc2[nH]c3c4[nH]c5ccc(OC)cc5c4c4c(c3c2c1)C(=O)NC4=O | 11.8 | 81.1 | 83.5 | 94.8 | 96.3 | 65.7 | 94.3 | 93.8 | 96.8 | 78.2 | 85.1 | -0.26 | 0.68 | 29.5 | 80.6 | 40.5 | 77.3 | 71 | 82.1 | 44.8
4 | Nc1nc(-c2ccc(F)cc2)c(-c2ccc3ncccc3n2)s1 | 7.29 | 16.9 | 51.7 | 14.4 | 61.6 | 9.38 | 11.5 | 13.2 | 49.5 | 10.9 | 42.9 | 2.59 | 2.66 | 10 | 14.3 | 8.56 | 14.8 | 4.68 | 7.83 | 7.45
5 | NS(=O)(=O)c1ccc(N/N=C2\C(=O)Nc3ccc4ncccc4c32)cc1 | 49.5 | 58.9 | 82.2 | 63.4 | 92.3 | 16.7 | 73.6 | 54.5 | 92.4 | 63.2 | 82.8 | 0.32 | 4.11 | 6.43 | 43.2 | 37.3 | 78.9 | 57.7 | 82.7 | 45.3
6 | CCn1c(-c2nonc2N)nc2ccccc21 | 4.12 | 6.47 | 8.29 | 2.53 | 2.64 | 2.43 | 3.19 | 1.19 | 1.67 | 2.55 | 5.69 | 0.05 | 1.69 | 4.43 | 7.84 | 1.65 | 3.15 | 2.56 | 0.52 | 4.13
7 | CCOc1ccc2c(-c3ccnc(Nc4cccc(C(F)(F)F)c4)n3)cnn2n1 | 1.27 | 9.61 | 27.3 | 2.8 | 10.2 | 3.74 | 9.48 | 2.96 | 15.9 | 7.67 | 20.5 | 2.02 | 0.63 | -2 | 3.33 | 0.9 | 5.18 | 5.38 | 6.22 | 7.78
8 | COc1ccc(-c2cc3c(N)ncnc3o2)cc1 | 2.3 | -1.4 | 16.5 | 2.85 | 9.77 | 1.44 | 4.01 | 3.4 | 19.1 | 1.93 | 11.2 | 0.49 | 0.16 | -4.88 | 8.21 | -1.19 | 0.94 | 0.48 | 2.98 | 2.13
9 | Fc1ccc(-c2nn3ncccc3c2-c2ccnc(Nc3ccc4c(c3)OCCO4)n2)cc1 | 3.55 | 15.1 | 54.8 | 12.1 | 56.1 | 5.87 | 17.9 | 21.9 | 72 | 29.3 | 69.7 | 5.64 | 25.4 | 16.4 | 44 | 23.5 | 64.9 | 4.29 | 4.6 | 30.8
10 | CC(=O)Nc1cccc(C#Cc2cncnc2Nc2ccc(OCc3cccc(F)c3)c(Cl)c2)c1 | 6.82 | 8.71 | 15.1 | 1.39 | 1.82 | 5.24 | 1.24 | -4.05 | 4.74 | 3.29 | 6.94 | 0.81 | 2.51 | -2.17 | 4.14 | 6.84 | 11 | 5.7 | 9.51 | 13.3
11 | COc1ccc(-c2oc3ncnc(N)c3c2-c2ccc(NC(=O)Nc3cc(C(F)(F)F)ccc3F)cc2)cc1 | 101 | 38.6 | 88.9 | 6.4 | 54.4 | 18 | 72.1 | 26.6 | 86.2 | 20.2 | 80.4 | 11.5 | 65 | 18.8 | 91 | 89 | 93.6 | 69.5 | 87.8 | 74.4
12 | COC(=O)c1sc(-n2cnc3cc(OC)c(OC)cc32)cc1OCc1ccccc1C(F)(F)F | 48.1 | 26.1 | 66.3 | 18 | 66.5 | 9.67 | 44.6 | 22.2 | 70.6 | 14.9 | 54.9 | 2.68 | 2.31 | 11.6 | 10.7 | 24.8 | 64.5 | 9.09 | 27.8 | 25.1
13 | CN1CCC(n2cnc(-c3ccc(F)cc3)c2-c2ccnc(Nc3ccccc3)n2)CC1 | 2.15 | 8.81 | 22.1 | 4.56 | 18.6 | 5.9 | 5.98 | 5.65 | 15.5 | 7.67 | 44.7 | 0.85 | 1.83 | 4.25 | 5.64 | 6.59 | 18.3 | 4.17 | 7.13 | 7.03
14 | CS(=O)(=O)CCNCc1coc(-c2ccc3ncnc(Nc4ccc(OCc5ccccc5)cc4)c3c2)c1 | 4.59 | 7.28 | 11.5 | 3.71 | 4.82 | 3.65 | 6.58 | 3.61 | 12.8 | 3.03 | 5.87 | 1.08 | 0.27 | 3.8 | 3.38 | 3.04 | 8.54 | 3.88 | 5.06 | 6.2
